About 6,500 targets were measured; listed, in parts, are those with a hit and a random draw of the rest. About 2% of all pairs of compound and target were hits.
Each target was assayed with COC(=O)C#Cc1ccccc1 [methyl 3-phenylpropiolate] (assay: log2 ratio of iodoacetamide-alkyne labeling of the cysteine site, DMSO over compound (competition); higher = stronger covalent engagement of the cysteine by the compound, active = 1 or more). Conditions: 500 µM; treatment time 1 h; system: HEK293T cell lysate.
Outline: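 HEK293T lysate (2 mg/mL) was treated with DMSO or electrophile (500 µM, 1 h, ambient temperature), then iodoacetamide alkyne (1 h), clicked to sCIP-TMT reagents, pooled, trypsin-digested overnight at 37 °C, streptavidin-enriched and acid-eluted. Peptides were run on Orbitrap Eclipse LC-MS/MS with FAIMS and quantified in FragPipe. The log2 competition ratio per cysteine is mean control-channel over mean compound-channel reporter intensity. Duplicate channels and three replicates were used, and cysteines quantified in only one replicate were excluded.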
Chain of UniProt P42166 (P42166 whole entry, looked up): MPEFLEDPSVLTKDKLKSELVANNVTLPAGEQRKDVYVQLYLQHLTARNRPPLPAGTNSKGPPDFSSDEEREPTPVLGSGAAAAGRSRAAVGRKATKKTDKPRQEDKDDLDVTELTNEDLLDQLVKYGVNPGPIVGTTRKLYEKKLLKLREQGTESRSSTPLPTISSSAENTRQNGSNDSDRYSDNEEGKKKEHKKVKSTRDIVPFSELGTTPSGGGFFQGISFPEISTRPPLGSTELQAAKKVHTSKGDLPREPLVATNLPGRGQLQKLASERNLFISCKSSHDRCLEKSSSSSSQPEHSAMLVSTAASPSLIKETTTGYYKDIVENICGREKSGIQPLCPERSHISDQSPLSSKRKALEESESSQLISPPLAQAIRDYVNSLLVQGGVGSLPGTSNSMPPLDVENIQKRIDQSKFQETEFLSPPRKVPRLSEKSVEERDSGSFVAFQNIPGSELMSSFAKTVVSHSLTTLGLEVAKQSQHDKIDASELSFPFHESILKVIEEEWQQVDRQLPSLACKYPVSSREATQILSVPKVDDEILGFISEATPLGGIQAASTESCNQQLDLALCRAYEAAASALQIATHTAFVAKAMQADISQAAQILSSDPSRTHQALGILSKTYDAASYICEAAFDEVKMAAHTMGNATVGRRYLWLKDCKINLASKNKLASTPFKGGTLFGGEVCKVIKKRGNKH
Chain of UniProt P49792 (P49792 whole entry, looked up): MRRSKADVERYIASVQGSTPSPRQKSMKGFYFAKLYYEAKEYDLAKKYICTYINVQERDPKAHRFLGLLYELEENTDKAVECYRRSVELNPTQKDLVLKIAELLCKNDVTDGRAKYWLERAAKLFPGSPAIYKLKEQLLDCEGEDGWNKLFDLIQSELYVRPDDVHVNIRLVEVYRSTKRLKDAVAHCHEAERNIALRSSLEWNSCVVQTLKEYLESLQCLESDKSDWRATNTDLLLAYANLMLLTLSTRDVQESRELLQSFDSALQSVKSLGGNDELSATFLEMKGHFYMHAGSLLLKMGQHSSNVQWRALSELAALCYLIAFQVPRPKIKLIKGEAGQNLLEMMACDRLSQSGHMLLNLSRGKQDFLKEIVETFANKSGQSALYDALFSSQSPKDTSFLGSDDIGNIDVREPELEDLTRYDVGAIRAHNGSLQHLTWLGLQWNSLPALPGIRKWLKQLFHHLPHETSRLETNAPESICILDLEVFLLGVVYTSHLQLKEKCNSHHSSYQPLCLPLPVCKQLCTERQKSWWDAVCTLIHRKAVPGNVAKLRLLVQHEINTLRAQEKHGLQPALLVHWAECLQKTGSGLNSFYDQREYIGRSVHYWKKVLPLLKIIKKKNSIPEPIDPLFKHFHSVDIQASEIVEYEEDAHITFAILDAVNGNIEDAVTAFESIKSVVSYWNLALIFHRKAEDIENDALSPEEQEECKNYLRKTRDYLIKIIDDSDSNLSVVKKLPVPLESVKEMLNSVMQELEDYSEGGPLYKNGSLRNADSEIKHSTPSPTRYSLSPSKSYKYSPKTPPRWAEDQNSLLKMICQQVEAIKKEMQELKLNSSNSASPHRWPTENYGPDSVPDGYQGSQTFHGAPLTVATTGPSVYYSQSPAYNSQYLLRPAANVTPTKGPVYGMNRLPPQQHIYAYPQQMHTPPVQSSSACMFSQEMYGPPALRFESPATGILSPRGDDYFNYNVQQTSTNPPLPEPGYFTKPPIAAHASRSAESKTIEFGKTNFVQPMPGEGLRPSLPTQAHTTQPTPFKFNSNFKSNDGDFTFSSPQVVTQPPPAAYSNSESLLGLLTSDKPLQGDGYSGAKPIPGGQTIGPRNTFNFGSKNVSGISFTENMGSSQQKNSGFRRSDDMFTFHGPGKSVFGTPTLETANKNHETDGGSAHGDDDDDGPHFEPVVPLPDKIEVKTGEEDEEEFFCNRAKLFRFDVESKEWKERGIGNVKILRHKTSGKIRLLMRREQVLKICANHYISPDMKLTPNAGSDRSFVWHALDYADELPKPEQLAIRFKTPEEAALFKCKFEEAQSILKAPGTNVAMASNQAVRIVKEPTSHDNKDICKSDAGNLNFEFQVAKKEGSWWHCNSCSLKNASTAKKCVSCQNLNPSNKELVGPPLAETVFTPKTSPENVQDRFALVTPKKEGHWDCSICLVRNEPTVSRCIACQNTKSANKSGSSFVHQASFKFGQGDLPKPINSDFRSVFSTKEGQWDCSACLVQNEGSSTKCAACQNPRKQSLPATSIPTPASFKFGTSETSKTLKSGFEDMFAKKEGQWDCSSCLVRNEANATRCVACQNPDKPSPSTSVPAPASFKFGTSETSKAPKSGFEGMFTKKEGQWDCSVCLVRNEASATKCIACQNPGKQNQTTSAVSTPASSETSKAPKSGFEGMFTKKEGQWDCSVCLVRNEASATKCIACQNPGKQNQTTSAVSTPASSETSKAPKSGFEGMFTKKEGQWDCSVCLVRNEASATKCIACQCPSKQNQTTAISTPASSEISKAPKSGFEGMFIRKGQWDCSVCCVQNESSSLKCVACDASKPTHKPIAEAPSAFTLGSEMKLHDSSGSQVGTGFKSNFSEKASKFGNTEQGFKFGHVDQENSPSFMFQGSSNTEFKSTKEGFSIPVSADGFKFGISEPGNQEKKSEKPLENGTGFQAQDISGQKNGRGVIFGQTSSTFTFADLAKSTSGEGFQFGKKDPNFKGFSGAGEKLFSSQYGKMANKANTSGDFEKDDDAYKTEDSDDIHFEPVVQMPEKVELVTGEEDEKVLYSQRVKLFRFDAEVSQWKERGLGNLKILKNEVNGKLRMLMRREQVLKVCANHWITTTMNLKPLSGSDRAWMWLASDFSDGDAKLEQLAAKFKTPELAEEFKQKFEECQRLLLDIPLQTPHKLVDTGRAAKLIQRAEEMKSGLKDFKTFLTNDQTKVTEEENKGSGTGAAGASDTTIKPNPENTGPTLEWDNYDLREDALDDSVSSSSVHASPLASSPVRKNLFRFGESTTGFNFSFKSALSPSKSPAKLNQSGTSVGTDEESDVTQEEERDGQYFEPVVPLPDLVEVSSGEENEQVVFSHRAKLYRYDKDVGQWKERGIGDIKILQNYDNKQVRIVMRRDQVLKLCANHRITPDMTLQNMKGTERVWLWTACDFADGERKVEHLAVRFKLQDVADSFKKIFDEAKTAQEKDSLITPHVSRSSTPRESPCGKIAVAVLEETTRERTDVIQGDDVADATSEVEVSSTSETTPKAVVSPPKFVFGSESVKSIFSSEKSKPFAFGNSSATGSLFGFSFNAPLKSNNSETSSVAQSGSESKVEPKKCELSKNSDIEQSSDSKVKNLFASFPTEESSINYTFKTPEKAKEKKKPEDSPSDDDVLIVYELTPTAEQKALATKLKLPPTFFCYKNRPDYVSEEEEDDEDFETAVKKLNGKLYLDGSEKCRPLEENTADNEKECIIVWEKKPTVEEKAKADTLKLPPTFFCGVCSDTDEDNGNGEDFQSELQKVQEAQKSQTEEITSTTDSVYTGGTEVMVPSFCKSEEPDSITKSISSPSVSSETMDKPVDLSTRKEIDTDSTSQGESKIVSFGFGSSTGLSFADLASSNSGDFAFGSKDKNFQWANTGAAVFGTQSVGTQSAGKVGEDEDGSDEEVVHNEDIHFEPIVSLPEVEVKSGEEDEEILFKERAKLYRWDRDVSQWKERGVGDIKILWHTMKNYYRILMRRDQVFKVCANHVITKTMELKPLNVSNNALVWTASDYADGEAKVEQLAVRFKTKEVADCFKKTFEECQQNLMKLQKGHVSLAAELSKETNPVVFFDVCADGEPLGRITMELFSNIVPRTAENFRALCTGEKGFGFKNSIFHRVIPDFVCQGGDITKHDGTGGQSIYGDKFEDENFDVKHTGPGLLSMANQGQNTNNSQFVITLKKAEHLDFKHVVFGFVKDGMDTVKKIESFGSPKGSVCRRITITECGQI
Chain of UniProt P00390 (P00390 whole entry, looked up): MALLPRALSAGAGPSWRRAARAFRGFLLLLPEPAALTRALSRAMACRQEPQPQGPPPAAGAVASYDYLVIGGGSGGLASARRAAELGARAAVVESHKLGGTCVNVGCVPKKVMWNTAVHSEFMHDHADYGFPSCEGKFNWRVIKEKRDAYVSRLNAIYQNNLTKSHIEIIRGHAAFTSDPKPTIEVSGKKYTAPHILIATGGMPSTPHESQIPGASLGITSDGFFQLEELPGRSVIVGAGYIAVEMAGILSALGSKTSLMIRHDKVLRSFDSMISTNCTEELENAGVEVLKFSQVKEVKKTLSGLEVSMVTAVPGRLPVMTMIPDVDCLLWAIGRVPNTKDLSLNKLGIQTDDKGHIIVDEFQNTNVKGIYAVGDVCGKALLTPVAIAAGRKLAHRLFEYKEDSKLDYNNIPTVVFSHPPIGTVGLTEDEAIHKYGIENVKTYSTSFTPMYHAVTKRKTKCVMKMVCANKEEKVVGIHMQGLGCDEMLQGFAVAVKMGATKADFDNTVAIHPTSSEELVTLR
Chain of UniProt P49069 (P49069 whole entry): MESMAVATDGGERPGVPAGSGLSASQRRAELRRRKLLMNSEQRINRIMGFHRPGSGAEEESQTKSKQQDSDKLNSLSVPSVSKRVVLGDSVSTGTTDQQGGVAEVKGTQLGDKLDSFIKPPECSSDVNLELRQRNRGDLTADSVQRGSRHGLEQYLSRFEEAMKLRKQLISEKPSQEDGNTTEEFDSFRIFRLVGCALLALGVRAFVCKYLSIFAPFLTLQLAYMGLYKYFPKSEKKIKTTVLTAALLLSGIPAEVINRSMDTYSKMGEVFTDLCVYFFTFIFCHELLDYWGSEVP
Chain of UniProt P51991 (P51991 whole entry, looked up): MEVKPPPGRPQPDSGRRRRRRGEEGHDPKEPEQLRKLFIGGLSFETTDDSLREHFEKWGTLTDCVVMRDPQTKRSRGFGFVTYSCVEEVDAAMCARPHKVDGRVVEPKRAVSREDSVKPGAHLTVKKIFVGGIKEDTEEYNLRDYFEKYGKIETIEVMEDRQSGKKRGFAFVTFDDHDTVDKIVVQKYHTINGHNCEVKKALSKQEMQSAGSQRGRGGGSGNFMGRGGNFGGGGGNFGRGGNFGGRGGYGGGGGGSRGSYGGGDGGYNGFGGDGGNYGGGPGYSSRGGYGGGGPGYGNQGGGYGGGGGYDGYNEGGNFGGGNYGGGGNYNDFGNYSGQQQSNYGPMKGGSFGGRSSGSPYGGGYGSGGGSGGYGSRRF
In the case of ACADM C156 (UniProt P11310), the “log2 ratio of iodoacetamide-alkyne labeling” value (shortened to “log2 ratio”) was 0.666 (inactive).
With PEX5 C11 (UniProt P50542) the “log2 ratio” value was 0.204 (inactive).
HNRNPA3 C196 (UniProt P51991) was tested, and the “log2 ratio” value was -0.0216 (inactive).
With HCFC1 C1872 (UniProt P51610) the “log2 ratio” value was 1.32 (active).
GSR C102 (UniProt P00390) was tested, and the “log2 ratio” value was 0.154 (inactive).
With CTSB C319 (UniProt P07858) the “log2 ratio” value was 0.512 (inactive).
For UniProt P41250_C616, the “log2 ratio” value was -0.119 (inactive).
In the case of ANXA7 C285 (UniProt P20073), the “log2 ratio” value was 0.0794 (inactive).
With UniProt P14618_C424 the “log2 ratio” value was -0.246 (inactive).
CAPZA2 C111 (UniProt P47755) was tested, and the “log2 ratio” value was 0.0355 (inactive).
EEF2 C369 (UniProt P13639) was tested, and the “log2 ratio” value was 0.24 (inactive).
EEF2 C812 (UniProt P13639) was tested, and the “log2 ratio” value was 0.148 (inactive).
With RPL9 C134 (UniProt P32969) the “log2 ratio” value was 0.0357 (inactive).
With IGF2R C2232 (UniProt P11717) the “log2 ratio” value was 1.08 (active).
In the case of RPL4 C96 (UniProt P36578), the “log2 ratio” value was 1.24 (active).
UniProt P49459_C88 was tested, and the “log2 ratio” value was 0.243 (inactive).
With MCC C714 (UniProt P23508) the “log2 ratio” value was 0.565 (inactive).
In the case of EEF2 C651 (UniProt P13639), the “log2 ratio” value was 0.0919 (inactive).
In the case of BSG C242 (UniProt P35613), the “log2 ratio” value was 0.215 (inactive).
With UniProt P23610_C62 the “log2 ratio” value was 0.0767 (inactive).
With HPRT1 C206 (UniProt P00492) the “log2 ratio” value was 0.0837 (inactive).
RANBP2 C82 (UniProt P49792) was tested, and the “log2 ratio” value was 0.564 (inactive).
For CBX5 C133 (UniProt P45973), the “log2 ratio” value was 0.17 (inactive).
For UniProt P49591_C438, the “log2 ratio” value was 0.0645 (inactive).
TTK C284 (UniProt P33981) was tested, and the “log2 ratio” value was 0.53 (inactive).
For TMPO C280 (UniProt P42166), the “log2 ratio” value was 1.09 (active).
With UniProt P26367_C94 the “log2 ratio” value was 0.097 (inactive).
In the case of PFN1 C17 (UniProt P07737), the “log2 ratio” value was -0.417 (inactive).
With RAP1GDS1 C85 (UniProt P52306) the “log2 ratio” value was 0.197 (inactive).
With DNAJB1 C267 (UniProt P25685) the “log2 ratio” value was 0.268 (inactive).
With MAT2A C104 (UniProt P31153) the “log2 ratio” value was 0.274 (inactive).
For MTHFD1 C691 (UniProt P11586), the “log2 ratio” value was 0.242 (inactive).
In the case of CAMLG C123 (UniProt P49069), the “log2 ratio” value was 0.308 (inactive).
For ACAA2 C128 (UniProt P42765), the “log2 ratio” value was 1.22 (active).
For FDFT1 C6 (UniProt P37268), the “log2 ratio” value was 0.233 (inactive).
For RPL14 C42 (UniProt P50914), the “log2 ratio” value was 1.82 (active).
With ACAA1 C123 (UniProt P09110) the “log2 ratio” value was -0.0075 (inactive).

— the supplement of paper PMC11006884
